Where “and” joins values, the source holds several entries; their conditions need not be identical. Identical values can stand only once. In all, about 5,500 compounds went through this assay and about 2,000 (36%) were called active. About 18% were inconclusive and are not listed. Rule as the data show it: active = normalized growth mostly below about 0.91 (no sharp cut-off); inconclusive = no clear call, values can overlap the other calls; inactive = mostly above about 0.92. The list shows a part of the results.
Test: chemical genetic growth profiling, strain panel (AID 1159580);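 also: tested at 20 µM; growth read once vehicle control cultures reached saturation at 30 °C; 1 = growth at the plate median or of vehicle wells; lower values mean less growth of the strain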
Conditions: growth OD

Measured: normalized growth

CC1OC1P(=O)(O)O (stereo unspecified)
inactive: S. cerevisiae deletion strains, locus YKL009W, strain mrt4, active compounds read low 0.991 | S. cerevisiae deletion strains, locus YKL068W, active compounds read low 0.988 | S. cerevisiae deletion strains, locus YKL085W, strain MDH1 (second series), active compounds read low 0.978 | S. cerevisiae deletion strains, locus YKL085W, strain MDH1, active compounds read low 0.978 | S. cerevisiae deletion strains, locus YKL160W, strain elf1, active compounds read low 0.971 | S. cerevisiae deletion strains, locus YKL190W, strain CNB1, active compounds read low 1 | S. cerevisiae deletion strains, locus YKR001C, strain vps1, active compounds read low 0.992 | S. cerevisiae deletion strains, locus YKR026C, strain gcn3, active compounds read low 1 | S. cerevisiae deletion strains, locus YKR091W, strain srl3, active compounds read low 0.988 | S. cerevisiae deletion strains, locus YLL001W, strain dnm1, active compounds read low 0.982 | S. cerevisiae deletion strains, locus YLL026W, active compounds read low 0.985 | S. cerevisiae deletion strains, locus YLL041C, strain sdh2, active compounds read low 0.999 | S. cerevisiae deletion strains, locus YLR027C, strain aat2, active compounds read low 0.975 | S. cerevisiae deletion strains, locus YLR039C, strain RIC1, active compounds read low 0.991 | S. cerevisiae deletion strains, locus YLR058C, strain SHM2, active compounds read low 0.996 | S. cerevisiae deletion strains, locus YLR102C, strain apc9, active compounds read low 0.99 | S. cerevisiae deletion strains, locus YLR221C, strain rsa3, active compounds read low 0.974 | S. cerevisiae deletion strains, locus YLR258W, strain gsy2, active compounds read low 0.979 | S. cerevisiae deletion strains, locus YLR262C, strain YPT6 (second series), active compounds read low 0.987 | S. cerevisiae deletion strains, locus YLR262C, strain YPT6, active compounds read low 0.956 | S. cerevisiae deletion strains, locus YLR268W, strain sec22, active compounds read low 0.986 | S. cerevisiae deletion strains, locus YLR320W, strain mms22, active compounds read low 0.958 | S. cerevisiae deletion strains, locus YLR330W, strain CHS5, active compounds read low 0.992 | S. cerevisiae deletion strains, locus YLR342W, strain FKS1 (second series), active compounds read low 0.963 | S. cerevisiae deletion strains, locus YLR342W, strain FKS1, active compounds read low 0.983 | S. cerevisiae deletion strains, locus YLR357W, strain rsc2, active compounds read low 0.954 | S. cerevisiae deletion strains, locus YLR370C, strain arc18, active compounds read low 0.999 | S. cerevisiae deletion strains, locus YLR371W, strain rom2, active compounds read low 0.977 | S. cerevisiae deletion strains, locus YLR384C, strain iki3, active compounds read low 0.995 | S. cerevisiae deletion strains, locus YLR418C, strain cdc73, active compounds read low 0.963 | S. cerevisiae deletion strains, locus YML016C, strain PPZ1, active compounds read low 0.99 | S. cerevisiae deletion strains, locus YML032C, strain rad52, active compounds read low 0.997 | S. cerevisiae deletion strains, locus YML120C, strain ndi1, active compounds read low 0.998 | S. cerevisiae deletion strains, locus YML124C, strain tub3, active compounds read low 0.992 | S. cerevisiae deletion strains, locus YMR058W, strain fet3, active compounds read low 0.998 | S. cerevisiae deletion strains, locus YMR078C, strain ctf18, active compounds read low 0.982 | S. cerevisiae deletion strains, locus YMR125W, strain sto1, active compounds read low 1.01 | S. cerevisiae deletion strains, locus YMR129W, active compounds read low 1.01 | S. cerevisiae deletion strains, locus YMR205C, strain PFK2, active compounds read low 0.962 | S. cerevisiae deletion strains, locus YMR223W, strain ubp8, active compounds read low 0.971 | S. cerevisiae deletion strains, locus YMR231W, strain pep5, active compounds read low 0.991 | S. cerevisiae deletion strains, locus YMR263W, strain SAP30, active compounds read low 1.01 and 1 | S. cerevisiae deletion strains, locus YMR307W, strain GAS1, active compounds read low 0.94 | S. cerevisiae deletion strains, locus YNL067W, strain RPL9B, active compounds read low 1.03 | S. cerevisiae deletion strains, locus YNL071W, strain lat1, active compounds read low 1 | S. cerevisiae deletion strains, locus YNL128W, strain TEP1, active compounds read low 0.986 | S. cerevisiae deletion strains, locus YNL153C, strain GIM3, active compounds read low 1.15 | S. cerevisiae deletion strains, locus YNL175C, strain NOP13, active compounds read low 0.984 | S. cerevisiae deletion strains, locus YNL197C, strain WHI3, active compounds read low 0.988 | S. cerevisiae deletion strains, locus YNL209W, strain ssb2, active compounds read low 0.981 | S. cerevisiae deletion strains, locus YNL224C, strain SQS1, active compounds read low 0.983 | S. cerevisiae deletion strains, locus YNL233W, strain BNI4, active compounds read low 1 | S. cerevisiae deletion strains, locus YNL248C, strain rpa49, active compounds read low 1.03 | S. cerevisiae deletion strains, locus YNL250W, strain rad50, active compounds read low 0.952 | S. cerevisiae deletion strains, locus YNL271C, strain bni1, active compounds read low 0.993 | S. cerevisiae deletion strains, locus YNL298W, strain CLA4, active compounds read low 0.994 | S. cerevisiae deletion strains, locus YNL307C, strain MCK1, active compounds read low 0.98 | S. cerevisiae deletion strains, locus YNL322C, strain KRE1 (second series), active compounds read low 0.967 | S. cerevisiae deletion strains, locus YNL322C, strain KRE1, active compounds read low 0.996 and 0.98 | S. cerevisiae deletion strains, locus YNR049C, strain mso1, active compounds read low 1 | S. cerevisiae deletion strains, locus YNR052C, strain pop2, active compounds read low 0.978 | S. cerevisiae deletion strains, locus YOL006C, strain TOP1, active compounds read low 1.02 | S. cerevisiae deletion strains, locus YOL012C, strain htz1 1.02 | S. cerevisiae deletion strains, locus YOL147C, strain pex11, active compounds read low 0.98 | S. cerevisiae deletion strains, locus YOR001W, strain rrp6, active compounds read low 0.971 | S. cerevisiae deletion strains, locus YOR061W, strain CKA2, active compounds read low 0.987 | S. cerevisiae deletion strains, locus YOR069W, strain VPS5, active compounds read low 0.992 | S. cerevisiae deletion strains, locus YOR070C, strain gyp1, active compounds read low 0.981 | S. cerevisiae deletion strains, locus YOR080W, strain dia2, active compounds read low 1 | S. cerevisiae deletion strains, locus YOR083W, strain WHI5 (second series), active compounds read low 0.997 | S. cerevisiae deletion strains, locus YOR083W, strain WHI5, active compounds read low 0.95 | S. cerevisiae deletion strains, locus YOR106W, strain vam3, active compounds read low 0.986 | S. cerevisiae deletion strains, locus YOR136W, strain idh2, active compounds read low 0.994 | S. cerevisiae deletion strains, locus YOR144C, strain elg1, active compounds read low 0.989 | S. cerevisiae deletion strains, locus YOR184W, strain ser1, active compounds read low 0.972 | S. cerevisiae deletion strains, locus YOR265W, strain rbl2, active compounds read low 0.977 | S. cerevisiae deletion strains, locus YOR270C, strain vph1, active compounds read low 1.07 | S. cerevisiae deletion strains, locus YOR290C, strain snf2, active compounds read low 0.992 | S. cerevisiae deletion strains, locus YOR316C, strain cot1, active compounds read low 0.993 | S. cerevisiae deletion strains, locus YPL051W, strain arl3, active compounds read low 0.977 | S. cerevisiae deletion strains, locus YPL055C, strain LGE1, active compounds read low 1.06 | S. cerevisiae deletion strains, locus YPL078C, strain atp4, active compounds read low 0.993 | S. cerevisiae deletion strains, locus YPL106C, strain sse1, active compounds read low 0.959 | S. cerevisiae deletion strains, locus YPL240C, strain hsp82, active compounds read low 0.997 | S. cerevisiae deletion strains, locus YPL241C, strain CIN2, active compounds read low 0.996 | S. cerevisiae deletion strains, locus YPR119W, strain clb2, active compounds read low 0.99 | S. cerevisiae deletion strains, locus YPR141C, strain kar3, active compounds read low 0.985 | S. cerevisiae deletion strains, locus YPR163C, strain tif3, active compounds read low 0.979 | S. cerevisiae deletion strains, locus YPR167C, strain met16, active compounds read low 0.987 | S. cerevisiae deletion strains, strain wtn01, active compounds read low 0.967 | S. cerevisiae strains, strain wild type, active compounds read low 1
